# Data as given in PubChem BioAssay (NCATS).
# Inconclusive results are not listed. Active and inactive are the calls of the source. The call rests on the fitted dose curve; in most records, active means well fitted curve in either direction with a large enough effect (not every such curve was filed as active); inconclusive means small, poorly fitted or top-dose-only effect, or another doubt; inactive means flat fitted curve, though single readings scatter.
# Test: NFAT Signaling Pathway (AID 444)
# Details: Jurkat NFAT-bla M1, carbachol, beta-lactamase ratio, 5 h; at 17.2 µM (top of the series) unless noted
# Excerpt: NCGC Assay Overview: The nuclear factor of activated T cells (NFAT) family of transcription factors has been found primarily in most immune system cells and some other non-immune cells. NFAT plays the immunomodulatory role, primarily in T-cell activation and differentiation. NFAT target genes are also involved in the regulation of apoptosis and differentiation in non-immune cell types. The NFAT sequence was engineered to the upstream of the ?-lactamase reporter gene and transfected into Jurkat cells with co-transfection of muscarinic receptor1 [provided by Invitrogen Corp]. When an extracellular stimulus, such as carbachol, binds to the GPCR M1 receptor, it stimulates a signaling cascade that activates NFAT response element and ?-lactamase expression by phosphorylating the NFAT binding protein. This cell based ?-lactamase reporter gene assay can accurately monitor any changes occurring along the NFAT pathway, and can be used for screening small molecule inhibitor or activator upon activation by carbachol EC50 concentration. A small molecular library were screened in a titration series resulting in AC50s (can be either IC50s or EC50s).
# NCGC Assay Protocol Summary: The cells were prepared in RPMI 1640 medium containing 0.1% dialyzed FBS and 25 mM HEPES at 1.6 x 10^6cell/ml. The assay was performed in 1536-well plate format as follows: 5 ul of cell preparation 23 nl of compounds 1ul of carbachol (final concentration 1 uM) Briefly centrifuge the plates and incubate at 37 °C for 5 hours 1 ul of CCF4 dye mixture Incubate the plates at RT for 1 hour Read the plate in EnVision plate reader (Ex= 405nm, and Em1=460nm and Em2=530nm). The %Activity was determined from the ratio of 460nm/530nm. Data normalization and AC50 calculations were accomplished using GeneData software.
# On the % scale 0 is the no-effect control and ±100 the full control effect.
row,SMILES,"activity change, negative = inhibition"
1,CC1(C)Cc2c(sc3c4nnnn4c4nnnn4c23)CO1,-96.8% (active)
2,O=C(Nc1nc(=O)c2ccccc2s1)c1ccccc1,-15.9% (inactive)
3,CCc1nc2c(sc3nc(N4CCOCC4)c4c(c32)CC(C)(C)OC4)c(=O)o1,-0.695% (inactive)
4,O=C(NO)c1ccccc1O,-9.27% (inactive)
5,N#CC12CCCCC1CC1CCCCC1(C#N)N2Cc1ccccn1 (stereo not given),-14.8% (inactive)
6,CN(C)C(=O)COn1c(SCC(=O)N(C)C)nc2ccccc2c1=O,14.2% (inactive)
7,Cc1cc(C)n(-c2nnc(C)n2/N=C/c2ccco2)n1,-7.08% (inactive)
8,COc1ccc(C2=Nn3c(nnc3-c3ccccn3)SC2)cc1OC,23.1% (inactive)
9,Cc1ccc(N2CC(C(=O)Nc3ccc(N(C)C)cc3)CC2=O)cc1C (stereo not given),21.8% (inactive)
10,Cc1nc(NS(=O)(=O)c2ccccc2)sc1NC(=O)OCCN(C)C,13.4% (inactive)
11,Cc1[nH]c2ccc(F)cc2c(=O)c1SC(F)(F)C(F)C(F)(F)F (stereo not given),10.1% (inactive)
12,CSc1nc2[nH]c3c(c2c2nncn12)CC(C)(C)OC3,-1.24% (inactive)
13,Cc1[nH]nc(-c2ccc(O)cc2O)c1Oc1ccccc1,-25.7% (inactive)
14,COc1ccccc1Nc1ncc(-c2cccs2)s1,11.7% (inactive)
15,CC(=N\O)/C(CN(C)C)=N/O,13% (inactive)
16,Nc1ccn([C@@H]2O[C@@H](CO)[C@@H](O)[C@H]2O)c(=O)n1,-7.43% [at 38 µM] (inactive)
17,C/C(=C\C(=O)O)CC(=O)O,-2% (inactive)
18,O=C(/C=C/c1ccccc1)c1ccccc1,-14.4% (inactive)
19,COc1ccccc1C1/C(=C(/O)c2ccc(C)cc2)C(=O)C(=O)N1CCN1CCOCC1 (stereo not given),19.8% (inactive)
20,CCCCCCOC(=O)CCn1[nH]c(=O)c2ccccc2c1=O,7.42% (inactive)

row,SMILES,"activity change, negative = inhibition"
1,Fc1ccc(-c2cnc[nH]2)cc1,-3.45% (inactive)
2,Cc1nc2c(o1)CCc1ccccc1C2N1CCN(C)CC1 (stereo not given),-82.4% (active)
3,CC1N(O)C(c2ccc(Cl)cc2Cl)N(O)C1(C)C (stereo not given),-14.6% (inactive)
4,CC1(C)Cc2c(c(N3CCOCC3)nc3snc(Br)c23)CO1,-26.2% (inactive)
5,CSc1nc(O)c(Cc2ccccc2)c(=O)[nH]1,14.1% (inactive)
6,CCCSc1nnc(NC(=O)Nc2ccccc2)s1,-25.9% (inactive)
7,CCCC(=O)N1CCN(c2nc(CC(C)C)c3c(c2C#N)CCC3)CC1,-18.4% (inactive)
8,Cc1ccc(C)c(OCc2nnc(NC(=O)c3ccco3)s2)c1,9.32% (inactive)
9,CCCCCC(=O)N1CC2(C)CN(C(=O)CCCCC)CC(C)(C1)C2=O,-13.6% (inactive)
10,Cc1nn(CC(=O)NCCN2CCOCC2)c(=O)c2ccccc12,20% (inactive)
11,COc1ccc(C=NCCCN2CCOCC2)cc1,-2.1% (inactive)
12,CC(=O)c1ccc(C#CC(C)(C)O)s1,-7.12% (inactive)
13,CCN(CC)CCN1C(=O)C(O)=C(C(C)=O)C1c1ccc(OC)c(OC)c1 (stereo not given),3.09% (inactive)
14,Fc1ccc(C2C3=C(Nc4ncnn42)c2ccccc2OC3c2ccncc2)cc1 (stereo not given),-17% (inactive)
15,Cc1ccc(-c2nnc(OCCN3CCOCC3)c3ccccc23)cc1,5.38% (inactive)
16,O=C(CN1C(=O)c2ccccc2C1=O)NCc1ccccn1,16.6% (inactive)
17,O=c1[nH]c(CN(CCO)CCO)nc2c1C1(CCCCC1)Cc1ccccc1-2,6.88% (inactive)
18,CCCOc1cccc(C2C(C(=O)c3ccc(C)o3)=C(O)C(=O)N2CCCN(C)C)c1 (stereo not given),10.1% (inactive)
19,N#Cc1c(N2CCOCC2)nc(-c2ccco2)c2c1CCCC2,4.52% (inactive)
20,CCOC(=O)c1c(C)n(C)c2ccc(OC)c(NC(=O)CCN3CCSCC3)c12,4.14% (inactive)
